# KB-V1 MDR tox: qHTS assay for MDR1-selective chemotherapeutics: Primary screen using the drug-selected MDR subline cells KB-V1 | hit rate 3.4% among 400,000 | Potency, µM (top dose mostly 46.1 µM), most hits filed as cytotoxic | KB-V1 MDR cells viability, CellTiter-Glo, 72 h; note: % is set by controls: 0 for no effect and ±100 for the full control effect; nearly all actives have a fitted effect of over 60% in size
#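 qHTS viability screen in drug-selected KB-V1 MDR cells: 72 h compound treatment at 37 degrees C, ATP luminescence end point.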
# SW480 rereplic: A quantitative high throughput screen for small molecules that induce DNA re-replication in SW480 colon adenocarcinoma cells | SW480 DNA re-replication, Hoechst DNA content imaging, 48 h | Potency, µM (titrated, usually from 46.1 µM), inactives show at the highest dose re-replication activation, usual class: activators | hit rate 1.8% among 340,000; note: % of control where 0% means no effect; nearly all actives have a fitted effect of over 55% in size
#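 Readout is total intensity of Hoechst-stained nuclei, excited at 405 nm and collected at 500-530 nm. Compound treatment lasted 48 hr at 37 C in 5% CO2 before staining.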
# ELG1 DNA repair: qHTS screen for small molecules that inhibit ELG1-dependent DNA repair in human embryonic kidney (HEK293T) cells expressing luciferase-tagged ELG1 | HEK293T ELG1-luciferase reporter, luminescence, 16 h; DNA damage induced by 5-fluorouridine | hit rate 2.3% among 330,000 | Potency, µM (titrated, usually from 46.1 µM), for inactives: at the top dose activity change, negative = inhibition, most hits filed as inhibitors | AID 504467, 2011; note: % is set by controls: 0 for no effect and ±100 for the full control effect; nearly all actives have a fitted effect of over 55% in size
#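 5-Fluorouridine DNA damage + compound/DMSO, 2,000 cells/well, 16 h, 37 °C/5% CO2. ONE-Glo, 30 min RT, luminescence. Readout = decrease in reporter signal.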
# KB-3-1 cytotox: qHTS assay for MDR1-selective chemotherapeutics: Primary screen using the parental adenocarcinoma cell KB-3-1 | hit rate 1.4% among 400,000 | Potency, µM (top dose mostly 46.1 µM), most hits filed as cytotoxic | AID 1347075, 2019 | KB-3-1 viability, CellTiter-Glo ATP luminescence, 72 h; note: % is set by controls: 0 for no effect and ±100 for the full control effect; nearly all actives have a fitted effect of over 60% in size
#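 Parental KB-3-1 adenocarcinoma cells in phenol-red-free DMEM with 10% FBS were pin-treated with compounds at several concentrations, incubated 72 h at 37 °C, and viability read by CellTiter-Glo luminescence; concentration-effect curves were fitted after normalization.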
# MCF10A rerep: A quantitative high throughput screen for small molecules that induce DNA re-replication in MCF 10a normal breast cells. MCF 10A DNA re-replication, Hoechst nuclear intensity, 48 h. Potency, µM (titrated, usually from 46.1 µM), inactives show at the top dose activity, positive = re-replication, usual class: activators. hit rate 2.9% among 350,000. AID 624296, 2012; note: % of control where 0% means no effect; nearly all actives have a fitted effect of over 50% in size
# * marks the source's active call; other numbers are inactive results; i = inactive; ? = inconclusive; . = no result shown. Hits are enriched below; roughly 8.1% of the tested compounds scored in any of these assays. Calls come from the whole dose curve; as a rule, active = well fitted curve in the direction sought with a large enough effect; inconclusive = small, poorly fitted or top-dose-only effect, or another doubt; inactive = no such curve, though single readings can be large; an effect the other way counts as inactive or inconclusive. Potency is the fitted concentration of half-maximal effect.
SMILES,KB-V1 MDR tox,SW480 rereplic,ELG1 DNA repair,KB-3-1 cytotox,MCF10A rerep
C=C(C)CNC(=S)NNC(=O)c1ccco1,i,1.8µM*,-12%,i,16µM*
COCCNC(=O)c1cn(C)c2ccc(S(=O)(=O)N(C)C3CCCCC3)cc2c1=O,i,-12%,?,?,11%
O=C(/C=C/c1ccco1)NC(=S)Nc1ccc(N2CCOCC2)c(Cl)c1,?,5.2µM*,15%,4.1µM*,?
CN(C)c1ccc(-c2ccnc3c2CC(C)(C(=O)NCc2cccs2)O3)cc1 (stereo not given),i,.,.,?,.
COc1ccc(CCNC(=O)COC(=O)c2cc3ccccc3oc2=O)cc1OC,?,2%,-20%,i,-3%
Cc1ccc2nc(NC(=O)c3cc(-c4ccco4)nc4ccccc34)sc2c1,?,15%,-17%,?,16µM*
CCCc1c(NC(=O)Nc2ccc(Cl)cc2Cl)cnn1-c1ccccc1,?,15µM*,?,?,?
CC(=O)N1CCN(Cc2nc3cc(NC(=O)c4cccc(Br)c4)ccc3n2C)CC1,i,-22%,8.2µM*,i,0%
COc1nc(Nc2cccc(F)c2)nc(OC)n1,6.5µM*,-15%,19%,?,5%
Cc1ccc(S(=O)(=O)N(C)c2ccccc2)cc1,i,-3%,-1%,i,-6%
CC(=O)OC[C@H]1O[C@@H](Oc2cc3ccc(=O)oc3cc2OC(C)=O)[C@H](OC(C)=O)[C@@H](OC(C)=O)[C@@H]1OC(C)=O,i,21µM*,.,i,-65%
O=C(NCc1ccccc1)Nc1cccn(Cc2ccccc2)c1=O,?,-1%,10%,i,7%
CN(c1ccc(-c2csc(NC(=O)C3CC(=O)N(Cc4ccco4)C3)n2)cc1)S(C)(=O)=O (stereo not given),i,9%,?,i,9%
Fc1ccc2[nH]c3c(NCc4ccccc4)ncnc3c2c1,i,0%,?,?,?
Cc1ccc(NC(=O)c2c(Cl)n(C)c3ccccc23)cc1,6.5µM*,?,?,?,?
Cc1noc(C)c1CSc1nnc(-c2cccnc2)n1C1CCCCC1C (stereo not given),23µM*,2%,17%,i,5%
CCOC(=O)c1ccc(-c2ccc(/C=N/NC(=O)c3cncc(Br)c3)o2)cc1,i,-7%,?,i,7%
CCC(=O)N(CCC(Cc1ccccc1)c1ccco1)Cc1ccco1 (stereo not given),?,0%,-6%,i,1%
N#Cc1ccc(OCC(=O)N2CCN(S(=O)(=O)c3cccs3)CC2)cc1,i,-3%,?,i,?
Cc1ccc(OCC(=O)c2cc(C)n(CC(F)(F)F)c2C)c([N+](=O)[O-])n1,?,?,-1%,?,?
O=C(Nc1ncc(Cc2cccc(C(F)(F)F)c2)s1)c1ccc(-c2cccc([N+](=O)[O-])c2)o1,?,2%,12µM*,i,?
Cc1nc2oc3c(NCc4ccccc4)ncnc3c2c2c1COC(C)(C)C2,?,-9%,7.3µM*,i,10%
COC(=O)c1ccc(Cn2cc(C(F)(F)F)ccc2=O)cc1,i,-128%,5%,i,-1%
CCc1ccccc1N1CC23C=CC(O2)C(C(=O)OC)C3C1=O (stereo not given),i,-4%,4%,i,-5%
CCN1CCN(C2=C(NS(=O)(=O)c3ccc(NC(C)=O)cc3)C(=O)c3ccccc3C2=O)CC1,i,-1%,-20%,?,?
SMILES,KB-V1 MDR tox,SW480 rereplic,ELG1 DNA repair,KB-3-1 cytotox,MCF10A rerep
CCCOc1ccc(CNC(=O)c2[nH]c3cc(OC)ccc3c2Sc2ccccc2)cc1,i,.,.,i,.
CN(Cc1ccc(OC(F)F)cc1)C(=O)c1cccc(S(=O)(=O)N2CCN(Cc3ccccc3)CC2)c1,?,-68%,.,15µM*,-16%
CCCCOC(=O)CSc1nc2c(cc1C#N)C(=O)CC(C)(C)C2,i,-4%,?,i,15%
CC(C)(C)OC(=O)N1CCC(c2nnc(SCc3ccccc3Cl)o2)CC1,9.2µM*,.,.,i,.
O=[N+]([O-])c1ccc(O)c(/C=N/Nc2ncnc3c2cnn3-c2ccccc2)c1,i,2.3µM*,?,?,-16%
COc1ccc(/C=N/N=C2/NC(=O)C(CC(=O)O)S2)cc1OCc1ccc(Cl)cc1 (stereo not given),i,-1%,10%,i,15%
O=C(NCC1CCCO1)c1cc(-c2ccccc2)on1 (stereo not given),21µM*,-6%,?,i,-14%
COc1ccc2oc(C(=O)OCC(=O)NCc3ccc(OC)c(OC)c3)c(C)c2c1,?,-73%,?,i,?
COc1ccc(-c2cc(C(=O)N(C)Cc3ccccc3F)c3ccccc3n2)cc1OC,16µM*,3%,3%,i,?
O=C(CNC(=O)c1ccccc1F)N/N=C/c1cc(Br)ccc1OCc1ccccc1,i,?,8.2µM*,i,18%
COc1cccc(CNC(=O)C2CCC(CNS(=O)(=O)c3cccc4nsnc34)CC2)c1 (stereo not given),i,-1%,?,i,3%
O=C(N/N=C/c1ccc(Cl)cc1)c1cc(-c2cccnc2)nc2ccccc12,9.2µM*,4.1µM*,?,9.2µM*,?
N#Cc1c(NC(=O)c2ccc(Br)o2)n(-c2ccccc2)c2nc3ccccc3nc12,i,?,?,i,?
CCOC(=O)c1sc(NC(=O)c2ccc(S(=O)(=O)N(C)C)cc2)cc1C,i,-2%,16µM*,?,17%
COc1ccccc1Nc1ncc2c(n1)CCN(Cc1cc(F)cc(F)c1)C2,i,.,.,i,.
CCN(CC)c1ccc(C=Nc2ccc(C)cc2C)c(O)c1,i,-6%,?,i,19%
CCC1C(=O)CC(c2ccccc2)NC1c1ccccc1 (stereo not given),?,7%,4%,i,-5%
CCCC(=O)Nc1ccc(C#Cc2ccccc2)cc1,i,-1%,?,i,22%
COc1ccc(-c2csc3ncnc(N4CCN(c5cccc(OC)c5)CC4)c23)cc1,.,-1%,6.5µM*,.,3%
Cc1nc2ccn(Cc3ccccc3)c(=O)c2cc1C(=O)N1CCN(c2ccc(F)cc2)CC1,i,-2%,6.5µM*,i,11%
CCn1cc(C(=O)NCC(OC)OC)c(=O)c2cc(S(=O)(=O)N(C)C3CCCCC3)ccc21,?,-22%,9.2µM*,i,2%
CCCOc1ccc(C(=O)Nc2sc3c(c2C(=O)OCC)CCCCC3)cc1,?,.,.,i,.
Cc1ccccc1NS(=O)(=O)c1cc(C(=O)NCCSC2CCCCC2)ccc1C,?,-3%,?,i,0%
CCc1cccc2sc(N3CCN(C(=O)c4ccc([N+](=O)[O-])o4)CC3)nc12,?,?,-23%,?,3.7µM*
